INS promoter inh = inhibitors of insulin promoter-driven GFP, primary screen, imaging, TRM-6 cells (human fetal islet line), eGFP reporter, cell count. 130,000 tested, 0.9% active. reporter expression induced with tamoxifen. inhibition, % at 2 µM;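 active = inhibition above the mean plus 3 SD, with well images judged a real hit on visual review, cut at about 60% in these data, passing the limit was not always enough; inconclusive = inhibition over the cutoff but images rejected on review; inactive = inhibition not above the cutoff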
PTEN del growth = growth suppression of PTEN-null HCT116, primary screen, cell-based, CellTiter-Glo | HCT116 PTEN-null viability, 60 h; hits give low values | viability, % at 10 µM | 140,000 tested, 1.2% active;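 active = viability at or below a set limit, 4 SD under the median of all tested compounds, cut at about 3.7% in these data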;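 also: PTEN knockout HCT116 line with beta catenin targeted HCT116 as companion control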
Ins promoter up = insulin promoter activators in MIN6 cells, imaging, high-content screening, mouse beta cells. MIN6 insulin promoter-GFP reporter; hits give high values. z-score at 5 µM. 190,000 tested, 0.3% active. AID 1625, 2009;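 active = z-score above 3 at 5 µM with at least 500 cells counted in the well; inconclusive = wells under 500 cells, flagged as cytotoxic or low count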
Autophagy mod = autophagy modulators in MEF cells, primary screen, imaging, high-content, MEF GFP-LC3. MEF GFP-LC3 puncta imaging; test concentration mostly 10 µM. calls only at 10 µM (by protocol). 190,000 tested, 0.98% active;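 active = percentage of spot-positive cells more than 3 SD above its plate mean, without a fluorescence outlier flag or 80% toxicity; inconclusive = no clear call, values can overlap the other calls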;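 also: spot-positive cell cutoff set from DMSO-treated cells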
Lmaj promast = Leishmania major promastigote growth inhibition, primary screen. Leishmania major promastigotes, resazurin fluorescence viability. inhibition, % at 10 µM. 200,000 tested, 9% active. AID 1063, 2008; in the data active = inhibition above about 50%;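 also: promastigotes grown with compound for 44 hours at 28 °C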
bCat KO growth = primary screen for growth suppressors in beta-catenin knockout HCT116 cells (colon tumor, human); HCT116 beta-catenin knockout viability, CellTiter-Glo, 60 h; hits give low values; viability, % at 10 µM; 140,000 tested, 1.5% active;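 active = viability at or under a set limit, the compound median less 4 SD, cut at about 6% in these data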;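 also: 0% = Hyamine 1622 control at 20 µM and 100% = untreated cell control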
L major 1uM = Leishmania major promastigote growth inhibition, confirmation, 1 µM repeat of primary hits. shares compounds with Lmaj promast. L. major promastigote growth, resazurin fluorescence, 48 h. inhibition, % at 1 µM. 1,100 tested, 13% active;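 active = inhibition above about 50% in both repeat tests, limit read from the data; inconclusive = one repeat under the set limit, the other over it; inactive = both repeats under the set limit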
An asterisk follows results filed as active; i = inactive; ? = inconclusive; / = no result shown; + = active, no number. This is a sample that favours compounds with a hit; in the whole collection about 9.6% have one here.

SMILES	INS promoter inh	PTEN del growth	Ins promoter up	Autophagy mod	Lmaj promast	bCat KO growth	L major 1uM
CCOC(=O)c1ccccc1NC(=O)c1ccccc1N(C)S(C)(=O)=O	3	93	0.33	i	90*	91	-3
O=C(NC1=NCCS1)c1sc2cc(F)ccc2c1Cl	/	90	0.71	i	8	92	/
COCCN1Cc2cccc(C(=O)Nc3ccc(C)c(C)c3)c2C1=O	/	90	0.13	i	0	92	/
Cc1cccc(OCCn2c(NC(=O)c3ccco3)nc3ccccc32)c1	5	11	-1.1	+	97*	19	87*
Cc1cccc(C(=O)NNC(=O)c2ccccc2)c1	14	97	0.34	i	28	84	/
CN(CCc1ccccn1)C(=O)CC1C(=O)NCCN1Cc1ccc(-c2ccccc2)cc1 (configuration not stated)	/	/	-0.56	i	2	/	/
COc1ccc(-n2c(C)cc(C(=O)CSc3nn4c(=O)c(C(C)(C)C)nnc4s3)c2C)cc1	55	94	-4.2	i	64*	81	6
Cc1c(C(=O)Nc2ccncc2)sc2nc(-c3ccc(F)cc3)cn12	/	36	-1.3	i	99*	48	19
C/C(N)=C(/C#N)C(=O)CSc1nnc(Nc2ccccc2)s1	-45	/	1.1	i	54*	/	-15
Cc1cc(/C=N/n2cnnc2)c(C)n1-c1cccc(Cl)c1	-8	79	-2.1	i	85*	78	12
O=C(NC(=S)N1CCN(C(c2ccccc2)c2ccccc2)CC1)c1ccc(S(=O)(=O)N2CCOCC2)cc1	40	36	-2.1	i	99*	36	-3
CCOC(=O)c1nc2cc3n(c(C)c-2c1C)C(C)C(C)=C3C (configuration not stated)	7	82	0.09	i	67*	78	-12
COc1ccc(N(C)C(=O)c2ccc3snnc3c2)cc1	/	99	/	i	-10	88	/
O=C1CCCc2c1cc(-c1ccccc1)n2-c1ccc(O)cc1	-76	66	-0.15	i	53*	59	-22
CCNC(=S)N(Cc1c(C)noc1C)c1ccccc1	36	96	0.78	i	51*	91	-6
Cc1cccc2c(CC(=O)O)noc12	19	100	0.03	i	79*	97	-3
CCCCNc1cc(NC(C)=O)cc2cc(OC)c(OC)cc12	/	70	0.73	i	100*	61	-19
CC(=O)Oc1ccc2ccccc2c1C(NC(=O)Cc1ccccc1)c1ccccc1Cl (configuration not stated)	-46	1.4*	0.04	i	55*	3.9*	-23
COc1cccc(-c2ccc(SCC(=O)N3CCc4ccccc43)nn2)c1	/	90	0.51	i	-2	88	/
CNC(=O)c1ccc2c(c1)nnn2C	-67	95	-0.34	i	-5	92	/
Cc1ccc(NC(=O)c2ccc([N+](=O)[O-])o2)cc1C	/	/	-1.7	i	100*	/	/
Cc1ccc(C(=O)Nc2ccc(S(=O)(=O)N3CCOCC3)cc2)cc1	/	/	0.78	i	-3	/	/
Cc1ccc(-c2cc(C(=O)NCc3ccco3)c3ccccc3n2)o1	31	88	/	i	-8	72	/
COc1ccc(-n2c(=S)[nH]c3c(sc(=S)n3-c3ccccc3)c2=O)c(OC)c1	/	/	/	i	-3	/	/
CC(=O)c1ccc(N/N=C(/C(N)=O)C2=NC(C)(C)Cc3ccccc32)cc1	-8	18	/	i	32	22	/
COc1ccccc1OC1OC2COC(c3ccco3)OC2C(O)C1NC(C)=O (configuration not stated)	-5	99	-0.24	i	65*	93	-13
Cc1ccc2nc(/C(C#N)=C\c3ccc(N4CCCCC4)c([N+](=O)[O-])c3)[nH]c2c1	-8	9	-1.6	i	97*	27	4
C1CCc2nnc(C3CC3)n2CC1	-29	/	0.25	i	-3	/	/

Compound activity deposited in PubChem by several laboratories.
